Bioassay records as filed in PubChem.
HT1080-NT tox: qHTS for induction of synthetic lethality in tumor cells producing 2HG: qHTS for the HT-1080-NT fibrosarcoma cell line. hit rate 1.6% among 360,000. Potency, µM (doses to about 46.1 µM), actives largely listed as cytotoxic. HT-1080-NT fibrosarcoma viability, CellTiter-Glo ATP luminescence, 48 h;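 further: NT is the 2HG producing partner of a matched IDH1 knockdown line; nearly all actives have a fitted effect of over 55% in size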
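750 cells/well, RPMI + 5% FBS; 2 h settle, compound pin-transfer, 48 h at 37 degrees C. CellTiter-Glo 10 min RT, luminescence. Normalized to DMSO and media-only wells.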
IL-1B inflam inh: qHTS for Inhibitors of Inflammasome Signaling: IL-1-beta AlphaLISA Primary Screen; THP-1 LPS/ATP IL-1B secretion, AlphaLISA, 16 h; active compounds read low; AID 743279, 2014; hit rate 4.7% among 360,000; activity change, % at 57.5 µM; in the data active means activity change below about -50%; inconclusive means mostly about -30% to -49%
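Secreted IL-1B measured by AlphaLISA bead assay after 16 h compound exposure of THP-1 cells; compounds (final up to 57.5 uM) added 1 h before LPS (250 ng/mL) and ATP (1.25 mM) stimulation; lower signal means less secretion.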
HT1080 IDH1KD tx: qHTS for induction of synthetic lethality in tumor cells producing 2HG: qHTS for the HT-1080-IDH1KD cell line; HT-1080 IDH1 knockdown viability, ATP luminescence, 48 h; Potency, µM (series often up to 46.1 µM), usual class: cytotoxic; hit rate 2% among 360,000
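% activity derives from luminescence (CellTiter-Glo), normalised to DMSO and no-cell wells. HT-1080-IDH1KD cells, 750/well, had 48 h compound exposure at 37 °C.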
TDP1 cell noCPT: qHTS for Inhibitors of human tyrosyl-DNA phosphodiesterase 1 (TDP1): qHTS in cells in absence of CPT. Potency, µM (highest dose often 46.2 µM), hits mostly inhibitors. hit rate 15% among 420,000. DT40 Tdp1-/- hTDP1 cells, no CPT, ATP luminescence, 48 h; further: nearly all actives have a fitted effect of over 55% in size
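Stably hTDP1-transfected Tdp1-null chicken DT40 cells were treated with library compounds minus camptothecin and grown for at least 48 hr at 37 °C, after which cellular ATP was quantified by luminescence.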
TDP1 cell CPT: qHTS for Inhibitors of human tyrosyl-DNA phosphodiesterase 1 (TDP1): qHTS in cells in presence of CPT; AID 686979, 2013; Potency, µM (series often up to 46.2 µM), hits mostly inhibitors; chicken DT40 Tdp1-/-;hTDP1 cells + 20 nM CPT, ATP luminescence, 48 h; hit rate 12% among 420,000; further: nearly all actives have a fitted effect of over 55% in size
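Chicken DT40 Tdp1-/- cells complemented with human TDP1, 400 cells/well, exposed to compounds plus 20 nM camptothecin for at least 48 h at 37 C; viability read as ATP content by CellTiter-Glo luminescence.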
Numbers stand for hits; - = inactive; ? = inconclusive; . = no result shown; [ ] = remark or other dose. Sampled rows, rich in hits. Any-hit rate of the full collection: about 19%. Unless noted, the call rests on the fitted dose curve; in most records, active means well fitted curve in the direction sought with a large enough effect; inconclusive means small, poorly fitted or top-dose-only effect, or another doubt; inactive means no such curve, though single readings can be large; an effect the other way counts as inactive or inconclusive.

SMILES	HT1080-NT tox	IL-1B inflam inh	HT1080 IDH1KD tx	TDP1 cell noCPT	TDP1 cell CPT
CCN(CC)c1nc(Nc2ccccc2)nc(Oc2ccc(C(=O)OC)cc2)n1	-	-	-	?	?
Cc1nc2sc(-c3ccccc3)cc2c(=O)n1-n1cccc1	-	-62.5	-	?	?
COc1cccc(NC(=S)NCc2ccc3c(c2)cc(C)n3C)c1	-	-	-	16µM	-
O=C(NCc1cccnc1)C(=O)NCC(c1ccco1)N1CCN(c2ccccc2F)CC1 (configuration not stated)	-	-	-	-	-
COC(=O)c1sccc1NC(=O)CSc1ccccc1NS(=O)(=O)c1ccc(F)cc1	-	-	-	-	-
CCN(CC)c1ccc(S(=O)(=O)N2CCOCC2)cc1NC(=O)COC(=O)/C=C/c1ccco1	-	-	-	25.9µM	23.1µM
O=S(=O)(/N=S1\CC=CCN1S(=O)(=O)c1ccccc1)c1ccccc1 (configuration not stated)	?	-86	?	21µM	?
O=C(N/N=C/c1ccccn1)c1ccncc1	-	-	-	-	-
O=C(Nc1ccc(Cl)cc1Cl)c1n[nH]c(Cn2cncn2)n1	-	-	-	-	-
COc1cc(NC(=O)c2cccc(Cl)c2)ccc1NC(=O)c1cccs1	-	.	-	18µM	?
O=C(CSc1nc(C2CC2)nc2sc3c(c12)CCCC3)NCc1ccco1	-	-	-	-	-
O=[N+]([O-])c1ccc(COc2cccc(CNc3ccc(F)cc3)c2)cc1	-	?	-	13µM	25.9µM
Cn1c(-c2sc(=S)n(-c3ccccc3)c2N)nc2ccccc21	-	-	-	-	-
COc1cc(C(O)c2nc(-c3cc4ccccc4o3)cs2)ccc1F (configuration not stated)	?	-	?	23.1µM	20.6µM
Cc1ccc(NC(=O)C(Cc2ccccc2)n2cccc2)c(C)c1 (configuration not stated)	.	.	.	15µM	15µM
Cn1cccc1CC(=O)N/N=C/c1ccc(Cl)c([N+](=O)[O-])c1	-	-90	-	-	-
Cc1ccc(NC(=O)CSc2nnc(NC(=O)NC3CCCCC3)s2)cc1	.	.	.	?	-
Cc1ccc(Nc2nc(CSc3nnc(-c4ccccc4)n3C)cs2)cc1	-	?	-	?	20.6µM
CCOc1ccc(S(=O)(=O)Nc2cccc(C(=O)NCC(c3ccco3)N3CCCC3)c2)cc1 (configuration not stated)	-[9.24 µM]	-	-	-	-
O=C(NC1CCCC1)C(c1ccc(Cl)cc1)N(Cc1ccc(F)cc1)C(=O)CCl (configuration not stated)	-	?	-	2.6µM	2.6µM
CCOc1ccc(S(=O)(=O)NCCC(=O)NC2CCN(Cc3ccccc3)CC2)cc1	-	-	-	-	-
Cc1cc(C)cc(C(=O)NCC(=O)OCC(=O)NC2CC2)c1	-	-	-	-	-
CCCCCCN1C[C@H](O)[C@@H](n2cc(COC(=O)c3ccccc3)nn2)C[C@@H]1c1ccc(Cl)cc1	?	-	-	?	?
CC(=O)c1cccc(NS(=O)(=O)c2c(C)nc3sc(C)cn3c2=O)c1	.	.	.	14.6µM	18.4µM
Cc1ccc(NC(=O)N2CCN(c3nnc(C)c4c(C)n(-c5ccccc5)nc34)CC2)cc1Cl	.	.	.	-	-
COc1ccc(S(=O)(=O)N(C)c2c(C)n(C)n(-c3ccccc3)c2=O)cc1OC	-	-	-	-	-
